Cycloheximide cs: affects cycloheximide protein synthesis inhibition readout, counter-screen. cell reporter, cycloheximide protein synthesis inhibition counterscreen. max response, %. 300,000 compounds, 12% hits. AID 2314; in the data active means max response mostly above about 13%, no sharp cut-off; inactive means mostly below about 14%; further: read at 38.3 µM for the half of the compounds with a filed dose; 0% is about no effect
NS1 inh: blocks influenza NS1 protein function. 270,000 compounds, 0.4% hits. Potency, µM (titrated, usually from 46.1 µM), inactives show at the highest dose activity, positive = more growth. AID 2326; calls by dose curve; further: potency means the concentration at half of the fitted maximal effect; actives are rising curves; nearly all actives have a fitted effect of over 50% in size
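A cell-based growth assay was used: compounds that relieve NS1-induced slow growth of budding yeast raise OD600. Assay medium was yeast nitrogen base with ammonium sulphate and -URA supplement, pH 6.0, with 2% galactose.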
Pf growth 48h: inhibits P. falciparum growth in the first generation, 48 h | P. falciparum luciferase growth in erythrocytes, 48 h | Potency, µM (highest dose often 28.7 µM), for the others: top-dose activity change, negative = inhibition, hits mostly inhibitors | 310,000 compounds, 5.9% hits | AID 504832; further: potency means the concentration at half of the fitted maximal effect; on the % scale 0 is the no-effect control and ±100 the full control effect
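Here the parasites carry a stable luciferase gene and grow inside erythrocytes in Albumax-based RPMI medium with compound for one erythrocytic cycle. Activity is scored as loss of luminescent signal.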
Pf growth 96h: P. falciparum growth inhibition at 96 hours; 320,000 compounds, 6.9% hits; Potency, µM (series often up to 28.7 µM), for inactives: at the top dose activity change, negative = inhibition, usual class: inhibitors; P. falciparum luciferase reporter growth, 96 h; AID 504834; further: potency means the concentration at half of the fitted maximal effect; on the % scale 0 is the no-effect control and ±100 the full control effect
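Delayed-death screen, second-generation endpoint: infected erythrocytes, 2% hematocrit, 0.05% parasitemia final; 96 hours at 37 C, 5% CO2; luciferase detection reagent; luminescence decrease equals reduced growth.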
Shiga inhibitor: Shiga toxin inhibition | Vero cells, Shiga toxin protein synthesis inhibition reporter | inhibition, % at 38.7 µM | 290,000 compounds, 9.2% hits | AID 2315; in the data active means inhibition mostly above about 28%, no sharp cut-off; inactive means mostly below about 43%; further: 0% is about no effect
FBPA Giardia inh: Giardia lamblia aldolase inhibition; purified Giardia FBPA; Potency, µM (highest dose often 59.6 µM), without a hit: top-dose activity, negative = inhibition, most hits filed as inhibitors; 290,000 compounds, 0.71% hits; AID 2451; further: potency means the concentration at half of the fitted maximal effect; on the % scale 0 is the no-effect control and ±100 the full control effect; nearly all actives have a fitted effect of over 55% in size
Target sequence (A8B2U2 whole entry, looked up): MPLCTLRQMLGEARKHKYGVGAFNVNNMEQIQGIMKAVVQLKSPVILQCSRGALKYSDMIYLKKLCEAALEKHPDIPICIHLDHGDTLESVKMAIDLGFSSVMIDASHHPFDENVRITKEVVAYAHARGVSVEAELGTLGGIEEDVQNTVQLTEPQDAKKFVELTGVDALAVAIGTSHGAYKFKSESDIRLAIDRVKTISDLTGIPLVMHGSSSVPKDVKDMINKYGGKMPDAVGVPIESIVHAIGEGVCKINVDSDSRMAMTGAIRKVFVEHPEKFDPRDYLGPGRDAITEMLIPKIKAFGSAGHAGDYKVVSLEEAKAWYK
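40 nM FBPA preincubated 10 min at RT with compound (up to 57.5 uM final), then substrate plus GAPDH/TPI/NAD/arsenate coupling and diaphorase/resazurin added. Fluorescence read after 20 min at RT, 525/598 nm.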
The depositor's hits bear a star; i = inactive; ? = inconclusive; · = no result shown; + = active, no number; [ ] = dose if it differs, or a comment. Hits are enriched below; roughly 21% of the tested compounds scored in any of these assays. Unless noted, the call rests on the fitted dose curve; in most records, active means well fitted curve in the direction sought with a large enough effect; inconclusive means small, poorly fitted or top-dose-only effect, or another doubt; inactive means no such curve, though single readings can be large; an effect the other way counts as inactive or inconclusive.

SMILES | Cycloheximide cs | NS1 inh | Pf growth 48h | Pf growth 96h | Shiga inhibitor | FBPA Giardia inh
O=c1[nH]c2ccccc2nc1C(F)(F)F | 1 | 2% | 35% | 2% | 11 | 6%
Cc1ccc(-c2nnc(-c3ccc(Br)cc3)o2)o1 | 18* | 0% | 87% | 2.6µM* | 27* | 5%
N#Cc1ccc(C(=O)Nc2cc(S(=O)(=O)Nc3ccc(Cl)cc3)ccc2N2CCCCC2)cc1 | -3 | 16% | 13µM* | 10µM* | -4 | 6%
Cn1c(SCC(=O)Nc2cccc(F)c2)nc2c(c1=O)SCC2 | 1 | 9% | ? | 2.6µM* | 21 | ·
CC(C)C[C@@H](NC(=O)[C@H](Cc1ccccc1)NC(=O)c1cnccn1)B(O)O | · | · | 0.067µM* | 0.03µM* | · | ·
O=C(NNC(=O)C1CCC1)c1ccc(Cl)cc1 | -1 | 18% | 28% | 15% | -5 | ·
CCN(Cc1ccc(OC)c(F)c1)C(=O)c1cc2ccccc2o1 | 18* | -33% | -10% | -17% | 9 | -2%
c1ccc2[nH]ccc2c1 | · | · | -12% | -18% | · | ·
NC(=O)c1ccc(NC(=O)C2CCCO2)cc1 (configuration not stated) | -4 | 4% | 22% | -29% | -11 | 1%
O=C(O)COc1ccc(Cl)cc1Cl | · | · | · | · | · | 14%
Cc1nnc(SC(C)C(=O)N(C)C2CCCCC2)n1N (configuration not stated) | · | · | -16% | ? | · | ·
Cc1[nH]c2ccccc2c1C1=CCNCC1 | 12 | ? | 3.3µM* | -31% | -8 | ?
COC(=O)NC(c1ccc2ccccc2c1)C(C(C)=O)C(=O)OC (configuration not stated) | · | · | · | · | · | 3%[12.9 µM]
Cc1nc2ccccn2c1-c1csc(Nc2cccc(O)c2)n1 | 2 | 3% | 0% | 0% | 32 | 1%
CC(C)NC(=O)CC1C(=O)NCCN1CC(c1ccccc1)c1ccccc1 (configuration not stated) | -1 | -2% | -28% | 133% | 18 | -16%
O=C(NC1CCCCC1)C1Cc2ccccc2CN1S(=O)(=O)c1ccc(F)cc1 (configuration not stated) | 0 | -8% | ? | 13µM* | 4 | -4%
O=C(NCc1csc(-c2cccs2)n1)C1CCC1 | 38* | -2% | 99% | 160% | 48* | -3%
COc1ccc(OC)c(C2=Nn3c(nnc3-c3ccc(OC)c(OC)c3)SC2)c1 | -2 | · | · | · | -10 | -10%
COc1nc(-c2ccccc2)ccc1-c1noc(COc2ccccc2)n1 | 17 | -35% | 4% | · | 24 | 18%
CC(NC(=O)c1ccc(-c2ccccc2)cc1)C(c1ccccc1)N1CCOCC1 (configuration not stated) | · | · | 7.4µM* | 10µM* | · | ·
CN1C(=O)CC(=O)N(C)c2cc(S(=O)(=O)N(C)Cc3ccccc3)ccc21 | -2 | 6% | 11% | 40% | -1 | ·
CCOc1ccc(-c2nnc(-c3cccs3)o2)cc1OCC | 24* | -12% | 44% | -17% | 58* | 15%
CCOC(=O)c1c(C)[nH]c(C(=O)O)c1C | 2 | 3% | · | 18% | -8 | 2%
CC(=O)c1sc(N/N=C\c2ccc(Br)cc2)nc1C | 72* | 15% | 0% | ? | + | -4%
O=C(NCC(=O)N1CCN(Cc2ccccc2)CC1)c1ccc(Cl)cc1 | 18* | 12% | 1% | 38% | 9 | -4%
CCOC(=O)N/N=C(C)/C=C/c1ccccc1 | 28* | -7% | 0% | ? | 16 | 5%
Cc1ccc(-c2nnc(Cc3ccc([N+](=O)[O-])cc3)o2)cc1 | 56* | · | i | 1% | 69* | -1%

High-throughput results (PubChem BioAssay)
